mcGAS inh: cyclic GMP-AMP synthase inhibitors, mouse, primary biochemical chemiluminescence. Q8C6L5. recombinant cGAS, Kinase-Glo ATP depletion luminescence. inhibition, % at 12.5 µM. hit rate 0.15% among 160,000. AID 1259399, 2018;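 also: 0% = negative control wells and 100% = reference inhibitor with no enzyme activity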
Target sequence (Q8C6L5 whole entry, looked up): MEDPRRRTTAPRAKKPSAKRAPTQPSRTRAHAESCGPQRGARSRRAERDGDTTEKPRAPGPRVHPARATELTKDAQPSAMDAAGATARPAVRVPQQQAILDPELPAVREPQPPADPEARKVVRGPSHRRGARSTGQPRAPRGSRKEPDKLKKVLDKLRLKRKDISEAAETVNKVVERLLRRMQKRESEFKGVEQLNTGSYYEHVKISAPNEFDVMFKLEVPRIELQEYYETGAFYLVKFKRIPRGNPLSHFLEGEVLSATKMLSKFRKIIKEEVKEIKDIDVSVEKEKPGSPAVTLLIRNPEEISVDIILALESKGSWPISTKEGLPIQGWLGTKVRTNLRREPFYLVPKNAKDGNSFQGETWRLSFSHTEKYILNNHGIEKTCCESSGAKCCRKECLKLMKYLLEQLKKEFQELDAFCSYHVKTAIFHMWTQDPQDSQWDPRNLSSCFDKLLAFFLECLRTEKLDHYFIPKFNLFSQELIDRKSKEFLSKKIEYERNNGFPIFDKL
hcGAS inh: Primary biochemical luminescence assay for human cyclic GMP-AMP synthase inhibitors; AID 1259398, 2018; recombinant h-cGAS, ATP depletion, Kinase-Glo luminescence; hit rate 0.081% among 290,000; Q8N884; inhibition, % at 12.5 µM;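 also: 0% = vehicle reaction and 100% = reaction without DNA for no activity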
NPYLR7 agonist: agonists of mosquito NPYLR7 receptor, primary screen, cell-based, Aedes aegypti, calcium fluorescence, mosquito biting behavior; HEK293T NPYLR7/Galpha15, GCaMP6s calcium fluorescence; activation, % at 10 µM; hit rate 0.15% among 270,000; Aedes aegypti neuropeptide Y-like receptor 7 (NPYLR7); in the data active = activation above about 40%;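 also: 0% = vehicle and 100% = reference agonist at the receptor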
Starred values were filed as active, the others as inactive; nt = not tested or not shown; + = active, no number. Most compounds without a hit are left out; they make up all but 0.3% or so of the library. Rule as the data show it, unless noted: active = inhibition above about 40%; inactive = the rest.

SMILES	mcGAS inh	hcGAS inh	NPYLR7 agonist
CCN1CCc2c(sc(NC(=O)COc3ccccc3)c2-c2nc3ccccc3s2)C1	-0.5	2.3	52.6*
Cn1c(=O)[nH]c2nnc(-c3cccnc3)nc2c1=O	57.9*	41.0*	-5.5
OC(c1ccccc1)=c1ccc2cccc3ncnc1c23	nt	-5.9	1.8
COc1ccc(CCNC(=O)c2c(C)noc2-c2cccs2)cn1	67.8*	1.2	4.4
CCOc1ccc(-c2cc(-c3nc(-c4ccc(OC)cc4)no3)[nH]n2)cc1	-8.4	-8.1	3.4
CC(C)(C)c1ccc(S(=O)(=O)n2cc(-c3ccccc3)c(N)n2)cc1	nt	4.9	-21.3
CCN1CCc2c(sc(NC(=O)c3ccc(OC)cc3)c2-c2nc3ccccc3s2)C1	-3.0	-0.1	9.7
N#C/C(=C/c1ccc(N2CCCCCC2)o1)c1ccc(F)cc1	nt	-9.3	87.7*
Cc1ccc(CCNC(=O)NC2CCN(CC(F)(F)F)C2=O)cc1 (centres undefined)	nt	-8.1	6.7
CC(=NCCCn1ccnc1)c1c(-c2ccccc2)[nH]n(-c2nc3ccccc3s2)c1=O	4.2	5.8	-3.6
O=C(CCl)N1N=C(c2ccc(Cl)cc2)CC1c1ccco1 (centres undefined)	52.3*	-7.3	-5.2
CCc1cccc2c(C(CC(=O)NCCc3ccccc3)c3cccc(F)c3)c[nH]c12 (centres undefined)	-3.3	-6.3	nt
COc1ccc(CN2C3CCC2CC(NC(=O)C24CC[C@@](C)(C(=O)O2)C4(C)C)C3)c(OC)c1 (some centres undefined)	76.4*	-5.1	2.7
Cc1ccccc1C1CN(C(=O)c2cccs2)CC1C(=O)NCCC(C)C (centres undefined)	-2.1	0.9	nt
CN1C(=S)N(CCCN2CCOCC2)C(=O)/C1=C\c1ccc2c(c1)OCO2	-6.9	-5.7	17.4
COc1cc([N+](=O)[O-])ccc1NC(=O)CCl	69.6*	0.7	-4.3
COc1ccc([N+](=O)[O-])cc1NC(=O)C1CCCC1	-0.8	-9.9	-0.9
CC(C)=CCc1c2c(c(O)c3c(=O)c(O)c(-c4ccccc4)oc13)C=CC(C)(C)O2	-2.7	-0.2	-3.8
Cc1nn(CN2CCCCC2Cc2ccccc2)c(=S)s1 (centres undefined)	-6.5	-2.7	0.3
Cc1ccc(NC(=O)C2(C)CCN2CC(C)C)cc1C (centres undefined)	-8.4	-12.5	3.9
CC1(C(=O)NCc2ccc3c(c2)OCO3)CCN1C(=O)c1ccccc1 (centres undefined)	-5.3	-10.5	12.2
CCCc1[nH]n(-c2cccc(Cl)c2)c(=O)c1/C=C1\NC(=O)N(Cc2ccc(C)cc2)C1=O	1.2	7.2	-2.5
CCN(CC)C(=O)Oc1ccc2c(ccn2Cc2ccccc2Cl)c1NS(=O)(=O)c1ccc(C)cc1OC	0.2	2.4	-1.1
CN(Cc1ccc(-c2ccc(Cl)cc2)o1)C(=O)CCl	49.8*	-4.7	6.1
COc1ccc(C(=O)COc2ccc(-c3noc(C(C)C)n3)cc2)cc1	nt	+	6.9
SMILES	mcGAS inh	hcGAS inh	NPYLR7 agonist
Cn1cnc(-c2ccc(F)cc2)cc1=O	-6.9	-6.0	-3.0
Cc1nc2nc(-c3cc(Cl)ccc3O)cc(C(=O)O)c2[nH]1	51.3*	9.0	-1.6
O=c1[nH]c(CSc2ncnc3sccc23)nc2sc3c(c12)CCCC3	nt	-7.9	-3.7
O=[N+]([O-])c1ccc(Nc2ccc(F)cc2)c([N+](=O)[O-])c1	-4.8	-11.4	2.1
CC(C)=CCCC1(C)C=Cc2c(O)c3c(c(CC=C(C)C)c2O1)OC12C(=CCCC1C(C)(C)O[C@@]2(C/C=C(\C)C(=O)O)C(=O)O)C3=O (some centres undefined)	57.8*	67.6*	nt
O=c1c(O)c(-c2ccccc2)oc2cccc(O)c12	nt	-2.1	1.0
C/C(=N/O)C12CC3(C)CC(C)(CC(C)(C3)C1)C2	nt	-5.6	8.0
COc1ccc(CCNC(=O)c2c(C)noc2-c2ccccc2Cl)cn1	-8.3	-3.2	9.8
CCN1CCc2c(sc(NC(=O)CS(=O)(=O)c3ccccc3)c2-c2nc3ccccc3s2)C1	-8.1	-8.7	22.5
O=c1oc(-c2ccccc2Br)nc2ccccc12	-4.8	-1.5	18.8
CN=c1scc(-c2ccc(OC(F)F)cc2)n1N=Cc1cc(OC)c(O)c(OC)c1	nt	-1.1	-5.6
O=C1CCc2cc(OCC(=O)NC3(c4cccc(Br)c4)CCC3)ccc2N1	-11.1	-6.0	-0.1
O=c1cc(-c2ccccc2)[nH]n1-c1c(F)c(F)c(F)c(F)c1F	-4.3	-3.2	5.0
OC=c1ccc2cccc3nc(C(F)(F)F)nc1c23	nt	4.0	76.8*
CC(=O)[C@]1(O)Cc2c(O)c3c(c(O)c2[C@@H](O[C@H]2C[C@H](N)[C@H](O)[C@H](C)O2)C1)C(=O)c1ccccc1C3=O	96.1*	68.6*	99.7*
O=c1cc(-c2ccccc2)oc2cc(O)cc(O)c12	-1.4	7.6	-2.4
CCOc1ccc(C(=O)Nc2sc3c(c2C#N)CCC(C)C3)cc1 (centres undefined)	-5.0	-9.2	-20.1
CN(C)S(=O)(=O)c1ccc(C(=O)Nc2ccc3c(c2)C(=O)c2ccccc2C3=O)cc1	104.5*	-2.2	19.6
O=S(=O)(c1ccc(C2=CSC3=NCCCN23)cc1)N1CCCCC1	nt	-6.6	8.8
Cc1cc(C(=O)N2CC(=O)Nc3ccccc32)no1	-8.1	-10.0	1.6
CCC(=O)OCCN1CCN(CCCCN(C(=O)CC)c2ccc(C3CCCC3)cc2)CC1	nt	-3.4	5.4
CCn1nc(-c2cc(Br)cs2)nc2c(=O)n(C)c(=O)nc1-2	60.2*	21.9	5.2
COc1ccccc1Oc1nc2ccccn2c(=O)c1/C=C(\C#N)c1nc2ccccc2s1	-4.6	-8.7	64.6*
CC1C(=O)N(c2cccc(F)c2)CCN1C(=O)C1CCCC1 (centres undefined)	-6.0	-7.3	-3.4
Nc1nc(-c2ccncc2)cs1	nt	4.1	7.8
SMILES	mcGAS inh	hcGAS inh	NPYLR7 agonist
CC1=NN(c2cccc(C(=O)O)c2)C(=O)/C1=C\c1ccc(-c2ccccc2C(=O)O)o1	63.6*	-6.0	-3.7
CN(C)C(N)=NCCC[C@H](N)C(=O)O	-2.9	-1.7	-2.1
O=C1c2ccccc2-c2nn(CN3CCN(c4ccccc4)CC3)c3cccc1c23	4.4	14.5	87.7*
Cc1ccc(N(CCCCN2C(=O)c3ccccc3C2=O)C(=O)c2ccccc2F)cc1	nt	-2.0	-3.8
COc1ccc(-c2c3c(=O)n(C)c(=O)n(C)c3c3c(COc4ccccc4)nc4ccccc4n23)cc1	nt	-7.3	-13.9
Cc1cc(NC(=O)Cn2c(-c3ccccc3)c(C)sc2=O)on1	nt	-3.1	-23.1
CC(C)(CNC(=O)c1coc(COc2ccc(F)cc2)n1)N1CCOCC1	nt	-7.3	0.9
O=C(c1ccc(Cl)cc1Cl)N1CCCC(OCc2cccc(Cl)c2)C1 (centres undefined)	-2.8	0.0	-4.4
O=C(COc1ccc(-c2nccn2C2CCCC2)cc1)N1CCOCC1	nt	-4.9	2.7
CCOc1cc(-c2nn(CN3CCOCC3)c(=S)o2)cc(OCC)c1OCC	nt	3.7	2.9
Cc1ccc(-c2nc3nc(N)n(C)c(=O)c3[nH]c2=O)cc1	-8.0	-5.6	135.9*
